Each structure is given as a SMILES string. “And” between values parts separate entries of the source, which are not always exact repeats. Identical values can stand only once. More than one record can exist for a structure, and the calls need not agree. The source made the active and inactive calls. How the source made its calls: active means hit-call score of the fitted dose curve at least 0.9, where 1 is the maximum; inactive means score below 0.9.

As a reminder, the AC50 is the concentration at which the activity in the assay is half-maximal.

The nature of assay [1]: ATG_E_Box_CIS: Attagene CIS-FACTORIAL HepG2 Assay for human Enhancer Box (E-box) (AID 2282936). Particulars: HepG2 E-box cis-reporter transcription, actives raise or lower the signal. The method, boiled down:
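Endogenous transcription factor activity was sensed in human HepG2 liver cells through transfected cis-promoter reporter units. After 24 h of dosing, total RNA was reverse-transcribed and reporter cDNA resolved by capillary electrophoresis.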

A short description of assay [2]: ATG_M_61_CIS: Attagene CIS-FACTORIAL HepG2 Assay for M61 Transcription Factor (Internal Marker) (AID 2282937). To be noted: HepG2 Attagene CIS-FACTORIAL M61 internal marker reporter; actives raise or lower the signal. Summed up:
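Using transiently transfected HepG2 liver cells, reporter transcript levels were assessed 24 h post-dosing by RT-PCR and capillary electrophoresis. Changes in either direction were fitted relative to DMSO controls.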

Assay [3] is described as follows: ATG_M_19_CIS: Attagene CIS-FACTORIAL HepG2 Assay for M19 Transcription Factor (Internal Marker) (AID 2282939). To be noted: HepG2 Attagene CIS-FACTORIAL M19 internal marker reporter; actives raise or lower the signal. Summed up:
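HepG2 cells transiently transfected with cis-regulated multiple reporter transcription units were dosed for 24 h; reporter mRNA was quantified by RT-PCR, 6-FAM primer-extension labelling, HpaI digestion and capillary electrophoresis, with bidirectional fitting against DMSO baseline.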

Assay [4] can be described thus: ATG_ERE_CIS: Attagene CIS-FACTORIAL HepG2 Assay for Estrogen Response Element (ERE) (AID 2282940). Particulars: HepG2 ERE cis-reporter, Attagene RNA transcript; actives raise or lower the signal. The method, boiled down:
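HepG2 cells transiently transfected with cis-promoter-driven multiplexed reporter transcription units report endogenous TF activity. After 24 h compound exposure, reporter mRNA is quantified by RT-PCR with capillary electrophoresis fluorescence; bidirectional fitting versus DMSO baseline.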

A short description of assay [5]: ATG_Ets_CIS: Attagene CIS-FACTORIAL HepG2 Assay for human Erythroblast Transformation Specific (ETS) (AID 2282941). Particulars: HepG2 ETS cis-reporter transcription; AC50: actives raise or lower the signal unless noted; outcome: actives raise or lower the signal unless noted. The method, boiled down: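 Cis-regulated reporter mRNA induction in HepG2 (transient transfection), 24 h exposure, RT-PCR plus capillary electrophoresis detection; DMSO serves as negative control and baseline.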

In assay [6] the target is Hepatocyte nuclear factor 3-beta (Homo sapiens) (UniProt Q9Y261). Nature of the assay: ATG_FoxA2_CIS: Attagene CIS-FACTORIAL HepG2 Assay for human Forkhead box A2 (FOXA2) (AID 2282942). To be noted: HepG2 cis-reporter transcription factor activity, 24 h; actives raise or lower the signal. Summed up:
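Fluorescence signal of reporter cDNA fragments, separated by capillary electrophoresis, reflects endogenous transcription factor activity in transfected HepG2 after 24 h. Both increases and decreases fitted against DMSO.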

The nature of assay [7]: ATG_FoxO_CIS: Attagene CIS-FACTORIAL HepG2 Assay for human Forkhead box O (FoxO) (AID 2282943). To be noted: HepG2 Attagene cis-reporter, FoxO element, mRNA; actives raise or lower the signal. Summed up:
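Values reflect reporter mRNA induction or loss in HepG2 cells 24 h post-dosing, fitted bidirectionally with DMSO as negative control and baseline. Detection used RT-PCR and fluorescence capillary electrophoresis.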

Assay [8] in a line: ATG_GATA_CIS: Attagene CIS-FACTORIAL HepG2 Assay for human GATA Binding Protein (AID 2282944). To be noted: HepG2 GATA cis-element reporter, Attagene multiplex mRNA; actives raise or lower the signal. Summed up:
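HepG2 cells transiently transfected with multiplexed cis-element reporter units reflecting endogenous transcription factor activity; reporter mRNA measured after 24 h dosing by RT-PCR, 6-FAM labeling, HpaI digestion and capillary electrophoresis. Bidirectional fitting versus DMSO baseline.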

Assay [9] can be described thus: ATG_GLI_CIS: Attagene CIS-FACTORIAL HepG2 Assay for human Zinc Finger Protein GLI1 (AID 2282945). Particulars: HepG2, Attagene cis-factorial reporter mRNA, GLI element; actives raise or lower the signal. The method, boiled down: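 HepG2 cells transiently transfected with cis-promoter multiplexed reporter units report endogenous transcription factor activity. After 24 h chemical exposure, reporter mRNA was quantified by RT-PCR, 6-FAM labelling, HpaI digestion and capillary electrophoresis, with bidirectional fitting against DMSO.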

Assay [10] in a line: ATG_GRE_CIS: Attagene CIS-FACTORIAL HepG2 Assay for human Glucocorticoid Response Elements (GRE) (AID 2282947). To be noted: HepG2 GRE cis-reporter, Attagene multiplex mRNA; AC50: actives raise or lower the signal unless noted; outcome: actives raise or lower the signal unless noted. Summed up: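 Cells (HepG2) bearing transfected cis-promoter reporter transcription units were treated with chemical for 24 hours. Reporter mRNA was measured via RT-PCR with capillary electrophoresis, and activity was fitted in both directions relative to DMSO.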

Assay [11] can be described thus: ATG_ISRE_CIS: Attagene CIS-FACTORIAL HepG2 Assay for human Interferon Regulatory Factor 1 (IRF1) binding to an Interferon-Stimulated Response Element (ISRE) (AID 2282948). To be noted: HepG2 ISRE cis-reporter (Attagene), mRNA transcription readout; actives raise or lower the signal. Summed up:
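Multiplexed mRNA reporter readout in human liver HepG2 cells: cis-element-driven reporters transfected, compound added for 24 h, transcripts amplified, fluorescently labelled and sized by capillary electrophoresis; curve fitting bidirectional against DMSO.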

Assay [12] in a line: ATG_M_32_CIS: Attagene CIS-FACTORIAL HepG2 Assay for M32 Transcription Factor (Internal Marker) (AID 2282949).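 Further: background control marker of the multiplexed CIS panel rather than a real target.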 Particulars: HepG2 Attagene cis-factorial M32 reporter, mRNA; actives raise or lower the signal. The method, boiled down: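 HepG2 transfectants (cis-regulated reporter transcription units) dosed 24 h. Reporter mRNA by RT-PCR plus CE, analysed as gain or loss relative to DMSO.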

Assay [13] can be described thus: ATG_M_06_CIS: Attagene CIS-FACTORIAL HepG2 Assay for M06 Transcription Factor (Internal Marker) (AID 2282950). Particulars: HepG2 Attagene CIS-FACTORIAL M06 internal marker reporter; actives raise or lower the signal. The method, boiled down: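 HepG2 cells transiently transfected with cis-regulated multiple reporter transcription units were exposed to chemical for 24 h; reporter mRNA was quantified by RT-PCR, 6-FAM primer labelling, HpaI digestion and capillary electrophoresis, fitted bidirectionally against DMSO.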

For assay [14], the target named is Hypoxia-inducible factor 1-alpha (Homo sapiens) (UniProt Q16665). Nature of the assay: ATG_HIF1a_CIS: Attagene CIS-FACTORIAL HepG2 Assay for human Hypoxia Inducible Factor 1 (HIF1A) (AID 2282951). To be noted: HepG2 Attagene cis-factorial HIF1a reporter transcription; actives raise or lower the signal. Summed up: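 Endogenous-TF cis reporter readout, human HepG2 cells, 24 h incubation; mRNA detected via RT-PCR and capillary electrophoresis fluorescence; DMSO-normalised bidirectional fitting.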

The target of assay [15] is Hepatocyte nuclear factor 6 (Homo sapiens) (UniProt Q9UBC0). In words: ATG_HNF6_CIS: Attagene CIS-FACTORIAL HepG2 Assay for human Hepatocyte Nuclear Factor 6 (HNF6) (AID 2282952). Particulars: HepG2 Attagene cis-factorial HNF6 reporter transcription; actives raise or lower the signal. Summed up:
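Readout: fluorescent reporter-transcript fragments resolved by capillary electrophoresis after RT-PCR, reflecting endogenous factor activity in transfected HepG2. Exposure 24 h. Gain or loss of signal fitted bidirectionally against DMSO.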

Assay [16] deals with Heat shock factor protein 1 (Homo sapiens) (UniProt Q00613). Nature of the assay: ATG_HSE_CIS: Attagene CIS-FACTORIAL HepG2 Assay for human Heat Shock Transcription Factor 1 (HSE) (AID 2282953). To be noted: HepG2 HSE cis-reporter, Attagene RNA transcription; actives raise or lower the signal. The method, boiled down:
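HepG2 cells transiently transfected with multiple reporter transcription units under cis-regulatory promoter control, measuring endogenous transcription factor activity. After 24 h chemical exposure, reporter mRNA quantified by RT-PCR, fluorescent labelling, HpaI digestion and capillary electrophoresis; bidirectional fit versus DMSO.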

A short description of assay [17]: ATG_MRE_CIS: Attagene CIS-FACTORIAL HepG2 Assay for human Metal Responsive Element (MRE) (AID 2282954). To be noted: HepG2 MRE cis-reporter transcription, Attagene multiplex; actives raise or lower the signal. Summed up: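 Cells were transfected with cis-promoter reporter transcription units, then dosed for 24 h. RNA was reverse-transcribed, amplified, fluorescently labelled and resolved by capillary electrophoresis, and activity was fitted in both directions relative to DMSO.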

A short description of assay [18]: ATG_PBREM_CIS: Attagene CIS-FACTORIAL HepG2 Assay for human Phenobarbital-responsive Enhancer Module (PBREM) (AID 2282955). Particulars: HepG2 PBREM cis-reporter, Attagene multiplexed transcription; actives raise or lower the signal. The method, boiled down: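 Readout: reporter mRNA, fluorescent RT-PCR fragments separated by capillary electrophoresis. System: HepG2 transiently transfected with cis-regulated reporter units. Exposure: 24 h. Analysis: bidirectional, DMSO baseline.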

A short description of assay [19]: ATG_EGR_CIS: Attagene CIS-FACTORIAL HepG2 Assay for human Early Growth Response 1 (EGR1) (AID 2282938). To be noted: HepG2 Attagene CIS-FACTORIAL EGR reporter mRNA; actives raise or lower the signal. Summed up:
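Fluorescent capillary-electrophoresis signal of reporter cDNA fragments serves as read-out. HepG2 cells bear transiently transfected cis-promoter reporter units and are exposed 24 h; gain- or loss-of-signal is fitted against DMSO.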

Assay [20] deals with Bile acid receptor (Homo sapiens) (UniProt Q96RI1). Nature of the assay: ATG_IR1_CIS: Attagene CIS-FACTORIAL HepG2 Assay for human Nuclear Receptor Subfamily 1 Group H Member 4 (NR1H4), IR1 submotif (AID 2282946). To be noted: IR1 reporter transcription, actives raise or lower the signal. The method, boiled down: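 Readout: reporter transcript levels by RT-PCR with fluorescent capillary electrophoresis, from HepG2 cells transiently transfected with multiplexed cis-regulated reporters and dosed 24 h. Gain- or loss-of-signal fitted versus DMSO negative control.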
Sequence of Bile acid receptor (Homo sapiens) (Q96RI1 whole entry, looked up): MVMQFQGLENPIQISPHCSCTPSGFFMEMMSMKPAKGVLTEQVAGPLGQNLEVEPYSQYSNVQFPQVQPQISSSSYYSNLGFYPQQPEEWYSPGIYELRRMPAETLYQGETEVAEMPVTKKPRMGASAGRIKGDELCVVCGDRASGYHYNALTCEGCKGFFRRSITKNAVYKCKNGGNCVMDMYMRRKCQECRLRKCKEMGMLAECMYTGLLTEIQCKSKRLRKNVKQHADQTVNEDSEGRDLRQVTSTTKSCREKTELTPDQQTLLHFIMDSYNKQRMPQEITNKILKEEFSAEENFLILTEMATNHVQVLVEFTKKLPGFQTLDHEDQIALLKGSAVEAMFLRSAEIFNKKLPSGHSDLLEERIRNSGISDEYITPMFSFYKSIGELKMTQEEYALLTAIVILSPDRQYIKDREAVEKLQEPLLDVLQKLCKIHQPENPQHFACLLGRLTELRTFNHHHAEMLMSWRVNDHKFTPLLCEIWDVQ

Sequence of Hepatocyte nuclear factor 6 (Homo sapiens) (Q9UBC0 whole entry, looked up, the tested form may be a part): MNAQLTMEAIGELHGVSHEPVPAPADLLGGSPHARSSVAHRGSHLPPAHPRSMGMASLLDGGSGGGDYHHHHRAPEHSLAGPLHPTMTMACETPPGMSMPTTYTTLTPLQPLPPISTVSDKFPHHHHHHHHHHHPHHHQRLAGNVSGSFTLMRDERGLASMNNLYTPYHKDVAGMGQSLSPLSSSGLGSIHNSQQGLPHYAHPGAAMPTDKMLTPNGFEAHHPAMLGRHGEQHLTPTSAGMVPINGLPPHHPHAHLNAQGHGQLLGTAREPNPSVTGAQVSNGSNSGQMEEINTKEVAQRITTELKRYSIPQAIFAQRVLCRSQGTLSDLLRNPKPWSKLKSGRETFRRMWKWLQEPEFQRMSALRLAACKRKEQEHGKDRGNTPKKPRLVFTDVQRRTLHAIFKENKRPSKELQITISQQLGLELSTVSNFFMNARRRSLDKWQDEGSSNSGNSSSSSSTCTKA
Sequence of Hypoxia-inducible factor 1-alpha (Homo sapiens) (Q16665 whole entry, looked up): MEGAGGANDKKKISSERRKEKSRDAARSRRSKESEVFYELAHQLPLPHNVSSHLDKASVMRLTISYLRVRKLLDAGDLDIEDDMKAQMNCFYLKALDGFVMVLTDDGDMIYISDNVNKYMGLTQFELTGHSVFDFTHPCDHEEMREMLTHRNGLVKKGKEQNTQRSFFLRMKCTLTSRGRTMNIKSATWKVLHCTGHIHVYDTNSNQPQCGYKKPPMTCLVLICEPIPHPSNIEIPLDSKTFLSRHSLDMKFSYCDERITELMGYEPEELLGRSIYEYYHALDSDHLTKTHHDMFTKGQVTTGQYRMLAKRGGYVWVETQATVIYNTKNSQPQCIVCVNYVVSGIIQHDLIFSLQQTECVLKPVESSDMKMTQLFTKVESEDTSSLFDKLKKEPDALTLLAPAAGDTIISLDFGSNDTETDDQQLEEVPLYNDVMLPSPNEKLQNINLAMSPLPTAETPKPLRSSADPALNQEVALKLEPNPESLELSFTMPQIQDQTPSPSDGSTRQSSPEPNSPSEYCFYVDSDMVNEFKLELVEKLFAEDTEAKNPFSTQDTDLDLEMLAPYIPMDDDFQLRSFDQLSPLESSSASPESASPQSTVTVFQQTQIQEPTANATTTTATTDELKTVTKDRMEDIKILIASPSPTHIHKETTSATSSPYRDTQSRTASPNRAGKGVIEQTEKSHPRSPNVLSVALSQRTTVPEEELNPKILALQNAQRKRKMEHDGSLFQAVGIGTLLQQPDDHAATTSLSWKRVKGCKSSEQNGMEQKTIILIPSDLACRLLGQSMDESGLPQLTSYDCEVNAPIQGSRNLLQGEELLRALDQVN
Sequence of Heat shock factor protein 1 (Homo sapiens) (Q00613 whole entry, looked up): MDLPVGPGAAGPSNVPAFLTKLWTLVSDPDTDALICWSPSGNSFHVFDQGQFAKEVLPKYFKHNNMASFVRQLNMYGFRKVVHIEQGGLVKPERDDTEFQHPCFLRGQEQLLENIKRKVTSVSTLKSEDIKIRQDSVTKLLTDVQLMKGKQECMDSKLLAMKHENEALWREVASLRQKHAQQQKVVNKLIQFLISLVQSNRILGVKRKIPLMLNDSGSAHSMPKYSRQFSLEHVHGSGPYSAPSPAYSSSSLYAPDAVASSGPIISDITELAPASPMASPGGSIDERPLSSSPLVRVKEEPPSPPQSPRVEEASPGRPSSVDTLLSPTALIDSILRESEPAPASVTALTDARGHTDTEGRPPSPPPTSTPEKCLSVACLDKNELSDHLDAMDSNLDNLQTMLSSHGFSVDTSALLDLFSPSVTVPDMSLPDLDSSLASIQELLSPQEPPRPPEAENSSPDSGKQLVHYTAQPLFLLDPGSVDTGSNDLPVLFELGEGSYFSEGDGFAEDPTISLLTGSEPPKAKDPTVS
Sequence of Hepatocyte nuclear factor 3-beta (Homo sapiens) (Q9Y261 whole entry, looked up, the tested form may be a part): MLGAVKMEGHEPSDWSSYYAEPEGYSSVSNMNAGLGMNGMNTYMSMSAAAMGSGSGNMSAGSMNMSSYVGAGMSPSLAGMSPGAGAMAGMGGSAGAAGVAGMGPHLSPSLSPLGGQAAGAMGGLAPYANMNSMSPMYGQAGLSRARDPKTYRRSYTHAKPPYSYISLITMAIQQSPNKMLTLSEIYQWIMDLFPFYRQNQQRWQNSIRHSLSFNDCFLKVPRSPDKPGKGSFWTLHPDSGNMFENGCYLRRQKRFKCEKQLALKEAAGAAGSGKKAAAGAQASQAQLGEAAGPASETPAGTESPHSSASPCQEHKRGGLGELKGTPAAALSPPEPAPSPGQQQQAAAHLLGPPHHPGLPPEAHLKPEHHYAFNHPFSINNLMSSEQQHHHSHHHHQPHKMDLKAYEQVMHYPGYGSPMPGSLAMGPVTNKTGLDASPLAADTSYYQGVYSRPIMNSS

Consider `NC(=NCCCCCCN=C(N)/N=C(\N)Nc1ccc(Cl)cc1)/N=C(\N)Nc1ccc(Cl)cc1`, for which the concentration at half-maximal activity (AC50) in assay [1] is 26.8 µM (active) and 23.9 µM (active); in assay [3], 26.1 µM (active); in assay [4] it was 4.6 µM (active); in assay [5], 7.45 µM (active) and 6.93 µM (active); in assay [7] it was 22.9 µM (active); in assay [10] it was 23.2 µM (active) and 25.6 µM (active). In addition, the concentration at half-maximal activity (AC50) is 5.9 µM (active) and 6.55 µM (active) in assay [11]; 23.4 µM (active) and 23.8 µM (active) in [12]; 25.7 µM (active) in assay [15]; 2.62 µM (active) and 2.68 µM (active) and 1.87 µM (active) in assay [17]; 4.31 µM (active) in assay [18]. Moreover, the result in assay [1], in [2], in assay [3], in assay [4], in assay [5] and in assay [6] was inactive. Moreover, the compound was classed as inactive in [7], in [8], in [9], in assay [10], in assay [11] and in assay [12]. In addition, the compound was classed as inactive in [13], in [14], in [15], in assay [16] and in assay [18].

For `COc1cc([N+](=O)[O-])ccc1N`, the outcome in [1], in assay [2], in assay [19], in assay [3], in assay [4] and in assay [5] was inactive. Moreover, the compound was classed as inactive in assay [6], in assay [7], in assay [8], in assay [9], in [20] and in assay [10]. For the same compound, the compound was called inactive in assay [11], in [12], in assay [13], in [14], in assay [15] and in assay [16]. The compound was classed as inactive in assay [17] and in [18].

As to `O=C(F)C(F)(F)C(F)(F)C(F)(F)C(=O)F`, the result in [1], in [2], in assay [19], in assay [3], in [4] and in assay [5] was inactive. Further, the compound was classed as inactive in [6], in assay [7], in [8], in [9], in assay [20] and in assay [10]. The result in [11], in assay [12], in assay [13], in assay [14], in [15] and in [16] was inactive. Further, the compound was called inactive in [17] and in assay [18].

The record behind these values is PubChem BioAssay (EPA / NIEHS).
